# According to PubChem BioAssay (Tox21):
# Results filed as inconclusive are left out. Where a call stands in place of a potency, no number is given. Activity calls are given as the source filed them. The call rests on the fitted dose curve.
# Biological target: Beta-2 adrenergic receptor (Homo sapiens) (UniProt P07550)
# Experiment: Adrenergic beta2 receptor (ADRB2) small molecule antagonists, cell-based qHTS assay (AID 1963592); further: nearly all actives have a fitted effect of over 50% in size
# Details: CHO-ADRB2 cells, isoproterenol-stimulated cAMP HTRF ratio, 0.5 h; series mostly up to 92.4 µM
# Text: U.S. Tox21 Program National Center for Advancing Translational Sciences [NCATS] Division of Preclinical Innovation [DPI] U.S. Environmental Protection Agency [EPA] National Institutes of Environmental Health Sciences [NIEHS] National Toxicology Program [NTP] U.S. Food and Drug Administration [FDA] Tox21 Assay Overview: Beta adrenergic receptors (Beta-ARs) belong to the G-protein coupled receptor (GPCR) superfamily, includes three subtypes - beta1, beta2, and beta3. Beta1-AR is the predominant receptor subtype expressed in the heart, and beta2-AR is expressed in the kidney, lung, blood vessel and in the heart, and beta3 is found in the adipocytes. Beta1 and 2 ARs couple to Gs protein and elevate cyclic adenosine mono phosphate (cAMP), which activates protein kinase A and leads to the downstream signaling responsible for the physiological actions. Beta-AR agonists or antagonists are the most prescribed therapeutic agents for heart failure and asthma, and these were one of the first target receptors for the rational drug design. Tox21 10K compound library was screened using the cAMP-Gs dynamic assay (Cisbio Bioassays, Shelton, CT) to identify agonists/antagonists of the Gs-coupled human adrenergic, beta2 receptor (ADRB2) in the CHO-ADRB2 cell line (Codex BioSolutions, Inc. Gaithersburg, MD), which stably over-expresses ADRB2. The principle of cAMP-Gs dynamic assay is based on HTRF technology, which facilitates the fluorescence resonance energy transfer (FRET) between donor Europium cryptate and acceptor d2-labeled cAMP. The cAMP generated within cells competes with the red acceptor, d2-labled cAMP, for binding to the monoclonal anti-cAMP-cryptate (Europium donor). An increase in intracellular cAMP leads to the disruption of FRET signal, and the signal is inversely proportional to the cAMP concentration. Propranolol HCl (Sigma-Aldrich, St. Louis, MO) was used as a positive control in the screening.
# Tox21 Assay Protocol Summary: CHO-ADRB2 cells were dispensed at 1,000/well in 4uL assay medium into white/solid 1536-well plates (Greiner Bio-One North America Inc., Monroe, NC) using a Multidrop Combi dispenser (ThermoFisher Scientific, Waltham, MA). The assay plates were incubated at 37C and 5% CO2 for an overnight (18-20hr). Then positive control and test compounds dissolved in DMSO were transferred to the assay plates at 23nL using a Pintool station (Wako, San Diego, CA). Following the compound and positive control transfer, 1uL agonist-stimulation mix containing 1nM Isoproterenol HCl, 100uM IBMX and 25uM Ro-20-1724 was added to each well of the assay plates using BioRAPTR Flying Reagent Dispenser (FRD, Beckman Coulter, Brea, CA). The assay plates were incubated at room temperature for 0.5hr. Then 2.5ul each d2-labled cAMP and anti-cAMP-cryptate solutions were added separately to each well of the assay plates using an FRD and the assay plates were incubated at room temperature for 1hr. The fluorescence signal was measured at two different wavelengths (665nm and 615nm) using an Envision plate reader (Perkin Elmer, Shelton, CT). Data were expressed as the ratio of 665 nm/615 nm.
# Beta-2 adrenergic receptor (Homo sapiens), sequence (P07550 whole entry, looked up): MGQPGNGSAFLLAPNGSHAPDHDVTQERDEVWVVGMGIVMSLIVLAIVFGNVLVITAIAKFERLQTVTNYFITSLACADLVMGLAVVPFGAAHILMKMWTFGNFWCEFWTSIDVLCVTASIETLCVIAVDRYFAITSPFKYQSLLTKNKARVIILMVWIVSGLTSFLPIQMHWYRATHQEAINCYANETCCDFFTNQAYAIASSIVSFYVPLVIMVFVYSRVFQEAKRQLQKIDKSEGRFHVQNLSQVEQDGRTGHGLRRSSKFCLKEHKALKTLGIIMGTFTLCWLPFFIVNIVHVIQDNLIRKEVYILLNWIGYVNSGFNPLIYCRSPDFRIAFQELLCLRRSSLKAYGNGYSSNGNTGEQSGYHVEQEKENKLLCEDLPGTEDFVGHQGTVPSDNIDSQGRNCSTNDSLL
row,Structure (SMILES),Potency
1,Clc1cc(Cl)c(Cl)cc1Cl,inactive
2,O=S1(=O)CC=CC1,inactive
3,CCCCCCCCCCCCO,inactive
4,CCC[C@H](N[C@@H](C)C(=O)N1[C@H](C(=O)O)C[C@@H]2CCCC[C@@H]21)C(=O)OCC,inactive
5,Cc1cccc(O)c1C,inactive
6,Cc1cccc(C(=O)O)c1,inactive
7,CS(=O)(=O)c1ccc([C@@H](O)[C@@H](CO)NC(=O)C(Cl)Cl)cc1,inactive
8,O=C(C1CCCCC1)N1CC(=O)N2CCc3ccccc3C2C1 (stereo not given),inactive
9,O=[N+]([O-])C(CO)(CO)CO,inactive
10,c1ccc2[nH]c(-c3cscn3)nc2c1,inactive
11,CC(O)COCC(C)O (stereo not given),inactive
12,CC(C)CCCCCCCOC(=O)CCCCC(=O)OCCCCCCCC(C)C,inactive
13,Clc1ccccn1,inactive
14,CCCCC(C=O)CC (stereo not given),inactive
15,O=C1c2c(O)cccc2Cc2cccc(O)c21,inactive
16,O=C(O)c1ccc2c(c1)C(=O)OC2=O,inactive
17,Cc1cn([C@H]2C=C[C@@H](CO)O2)c(=O)[nH]c1=O,inactive
18,NC(=O)c1cnccn1,inactive
19,COc1cc(C=O)ccc1O,inactive
20,C/C=C(C)/C=C/C=C(C)C,inactive

row,Structure (SMILES),Potency
1,CC(=O)Nc1ccc(CC(=O)O)cc1,inactive
2,CC(C)(N)CO,inactive
3,CC/C(C)=N/O,inactive
4,CC(=O)CCC(=O)O,inactive
5,O=C1CCc2ccccc2O1,inactive
6,CC(=O)c1ccccn1,inactive
7,CCCCCCCCC(=O)O,inactive
8,COc1cc([C@@H]2c3cc4c(cc3[C@H](O)[C@H]3COC(=O)[C@H]23)OCO4)cc(OC)c1OC,inactive
9,CC(C)Cc1ccc(C(C)C(=O)O)cc1 (stereo not given),inactive
10,CCC(C)(O)CCCC(C)C (stereo not given),inactive
11,O=S(=O)(O)c1ccc2nc(-c3ccccc3)[nH]c2c1,inactive
12,O=C(O)c1cc(C(=O)O)cc(S(=O)(=O)O)c1,inactive
13,COC(=O)CCCC(=O)OC,inactive
14,CCCCCCCCC/C=C/CC1CC(=O)OC1=O (stereo not given),inactive
15,CCCC(O)C(CC)CO (stereo not given),inactive
16,O=C1NC(=O)C(c2ccccc2)(c2ccccc2)N1,inactive
17,CC(=O)OCCOC(C)=O,inactive
18,CC(=O)[C@@]1(O)CC[C@H]2[C@@H]3C[C@H](C)C4=CC(=O)C=C[C@]4(C)[C@@]3(F)[C@@H](O)C[C@@]21C,inactive
19,C=CCCCCCCCCCC,inactive
20,C=CCNC(N)=S,inactive
